In all, about 350,000 compounds went through this assay and about 2,400 (0.69%) were called active. Many of the other results were omitted from the sample, so actives are more common in it than they were. Unmarked numbers belong to inactive results. Cut-off read from the data, not from the text of the source: active = inhibition above about 41%; inconclusive = no clear call, values can overlap the other calls; inactive = below that.
Assay: blockers of LMP1-induced NF-kB reporter signal – cell-based, luminescence, single point, primary screen (AID 504558);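 note: 0% = neutral control wells and 100% = reference inhibitor control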
Details: LMP1-induced NF-kappaB luciferase reporter cells, at 12.5 µM, stronger effect = higher value

SMILES	inhibition
COc1ccc2c(c1)[C@]13CCCCC1C(C2)N(C)CC3 (stereo not given in full)	-1.94%
O=C(c1ccccc1)C(O)(CN1CCCCC1)c1ccccc1 (stereo not given)	10.5%
CCOc1ccc(-c2cc(C)[n+](CCN(CC)CC)c(-c3ccc(OCC)cc3)c2)cc1	34.1%
CC(=O)OC1C2(CC3N4C(=O)C5(CO)SSC4(CC31O)C(=O)N5C)OC(C)C(C)(C)C2=O (stereo not given)	86.8% (active)
COc1cccc(-c2nc3ccc(N4CCN(C)CC4)cc3[nH]2)c1	55.9% (active)
c1cc2c(cc1[C@H]1OC[C@H]3[C@@H]1CO[C@@H]3c1ccc3c(c1)OCO3)OCO2	-19.4%
CC(C)c1c(CN(C)C(C)Cc2ccccc2)n(C)n(-c2ccccc2)c1=O (stereo not given)	46.3% (active)
C[C@]12CC[C@H](O)C[C@H]1CC[C@@H]1C2CC[C@]2(C)[C@@H](C3=CC(=O)OC3)[C@@H](O)C[C@]12O (stereo not given in full)	37%
Clc1cccc(Cl)c1Cl	-0.913%
CN(C)C(=O)Oc1ccc(NC(=O)N2CCOCC2)cc1	3.17%
CCC/C(=N\O)c1c[nH]c2ccccc12	-1.7%
CCC(C)(O)C(=O)OC1C(=O)OC2CC3C(C)=CC(=O)C(O)C3(C)C3C4(O)OCC23C1C(C)C4O (stereo not given)	93.7% (active)
NCCc1c[nH]c2ccc(O)cc12	0.174%
Cc1ccc(-c2nn(CCC#N)cc2C(=O)O)cc1C	-6.4%
CCCC[N+]1(C)C2CC(OC(=O)C(CO)c3ccccc3)CC1C1OC12 (stereo not given)	-0.864%
COC1C(O)C(C)OC(OC2CCC3(C=O)C(CCC4C3CCC3(C)C(C5=CC(=O)OC5)CCC43O)C2)C1O (stereo not given)	89.7% (active)
CCC(=O)OC(Cc1ccccc1)(c1ccccc1)C(C)CN(C)C (stereo not given)	0.604%
CN1CCN(Cc2ccc(OC(F)(F)F)cc2)CC1	-6.99%
CCN1C(=O)C(=Cc2c(C)n(CC(=O)NCC3CCCO3)c3ccccc23)C(=O)N(CC)C1=S (stereo not given)	0.11%
CCOC(=O)CC(SP1(=S)OCC2(CCCCO2)C(C2CCCCO2)O1)C(=O)OCC (stereo not given)	-9.32%
CN1CCN(c2cc(N3CCNCC3)ccc2[N+](=O)[O-])CC1	-3.51%
O=C(NCC1=C(c2ccc3ccccc3c2)C[C@@H]2CC[C@H]1N2Cc1ccco1)c1cccs1	1.8%
O=C1C2(Cl)C3(Cl)C4(Cl)C(Cl)(Cl)C5(Cl)C3(Cl)C1(Cl)C5(Cl)C24Cl (stereo not given)	6.24%
CC=C(C)C(=O)OC1CCN2CC=C(COC(=O)C(O)(C(C)OC)C(C)(C)O)C12 (stereo not given)	-5.68%
CN(C)CCN(CC1CCCN(Cc2ccccc2F)C1)C(=O)Cc1ccc(F)c(F)c1 (stereo not given)	-8.27%
